Assay results as given in PubChem BioAssay AID2472 (National Center for Advancing Translational Sciences (NCATS), 2010).
Where “and” joins values, the source holds several entries; their conditions need not be identical. Equal entries are not always repeated. In all, about 290,000 compounds went through this assay and about 2,000 (0.69%) were called active. Cut-off read from the data, not from the text of the source: active = activity change below about -30%; inactive = the rest, inconclusive results apart. Only a selection was taken, and actives are over-represented in it overall. The source holds several records for some structures; these can differ, active in one and inactive in another.

Assay: qHTS Assay for Inhibitors of Fructose-1,6-bisphosphate Aldolase from Giardia Lamblia: Coupling assay counterscreen
Conditions: coupling enzyme system counterscreen, AmpLite Red fluorescence; at 58.2 µM (top of the series)
From the text: MLPCN Grant: MH085699-01 Assay Provider: Osnat Herzberg, University of Maryland NCGC Assay Overview: The objective of this project is to obtain compounds that inhibit Giardia lamblia growth. G. lamblia is a human pathogen which afflicts impoverished nations; it is the most common cause of outbreaks of diarrhea in the United States. During the course of our study of potential drug targets in Giardia, we have identified the Class II (Zn2+ functions in electrophilic catalysis) fructose-1,6-bisphosphate aldolase (FBPA) as an excellent candidate for drug targeting. FBPA is a key glycolytic pathway enzyme, essential for G. lamblia survival. The human FBPA belongs to the Class I aldolases, which have a different substrate binding site structure and a radically different catalytic mechanism (employing a lysine-Schiff base intermediate). Therefore, affinity-based or mechanism-based inhibitors of the Giardia FBPA are expected not to interfere with the catalytic function of the human FBPA. A glyceraldehyde-3-phosphate dehydrogenase/triose phosphate isomerase/NAD/arsenate coupled assay was adapted to the 1536-well HTP format for use in the primary screen. This was done by coupling it to a diaphorase/resazurin/resorufin reaction that can be monitored by fluorescence (excitation, 544 nm; emission, 590 nm). Compounds identified in this screen will be further evaluated by coupling the […]/triose phosphate isomerase/NADH assay to a phenazine methosulfate/tetranitroblue tetrazolium color reaction. False positives due to the dehydrogenases and diaphorase inhibition will be eliminated, and selectivity assay will triage inhibitors of mammalian triose phosphate isomerase and the Class I FBPA. G. lamblia FBPA inhibitors identified by the in vitro analyses will be examined for growth inhibition of Giardia trophozoites, and for cytotoxicity in human cells. This assay specifically addresses whether activity observed in the primary screen (AID 2451) is related to inhibition of the coupling assay used, as opposed to inhibition of aldolase. Actives in this assay are considered inconclusive for activity against aldolase.
NCGC Assay Protocol: Step,Parameter,Value,Description 1,Coupling enzyme reagent,2 uL,glyceraldehyde-3-phosphate 2,Compound,23 nL,3.68 nM-57.5 uM final concentration 3,Time,10 min,RT Incubation 4,Substrate/detection Reagent,2 uL,Substrate + enzyme coupling system + AmpLite Red kit 5,Time,20 min,RT Incubation 6,Detector,525 nm/598 nm (Fluorescence),ViewLux Fluorescence Read (Read 1) Notes: 1,Medium-binding black solid-bottom Kalypsys plates. FRD or Kalypsys dispenser. 2,Compound Library (10 mM ,1:5 dilution). Pin-transferred for a [final] range of 3.68 nM-57.5 uM. 3,RT incubation 4,FRD or Kalypsys dispenser, 2 uL of reaction mixture. Bottle kept at 4C and covered in foil to protect from light. 5,RT incubation 6,ViewLux Protocol 1194; Excitation filter wheel A (525/20 Pol; BODIPY TMR FP), Emission filter wheel B (598/25 S; BODIPY TMR FP S). Keywords: Fructose-bisphosphate aldolase, FBPA , Giardia lamblia , Giardia, HTS, Inhibitors
% is set by controls: 0 for no effect and ±100 for the full control effect.

Row | SMILES | activity change, negative = inhibition
1 | CC(=O)OCC(NC(=O)C(Cc1ccccc1)NC(=O)OC(C)(C)C)C1OC(n2ccc(=O)[nH]c2=O)C(OC(C)=O)C1OC(C)=O (stereo unspecified) | 0.391% (inactive)
2 | Cc1cccc2c3c(ccc12)C1=C(C(=O)C3=O)C(C)CO1 (stereo unspecified) | -60.2% (active)
3 | COC(=O)CCCC1=CC2=CC(=O)C(C)(OC(=O)c3cccs3)C(=O)C2=CN1c1cccc(C#N)c1 (stereo unspecified) | -7% (inactive) and -4.26% (inactive)
4 | CC1(c2ccc3ccccc3c2)NC(=O)N(CC(N)=O)C1=O (stereo unspecified) | -1.62% (inactive)
5 | Cc1cc(C)c([N+](=O)[O-])cc1-c1ccc(/C=N/NC(=O)c2nonc2N)o1 | 2.52% (inactive)
6 | Cc1cc(C(F)F)n2nc(C(=O)Nc3ccc(S(=O)(=O)NC45CC6CC(CC(C6)C4)C5)cc3)nc2n1 | 0.756% (inactive)
7 | COc1ccc(CC(=O)NCC(=O)N/N=C/c2cc(Br)ccc2OC)cc1 | -33.8% (active)
8 | CCOC(=O)c1ccccc1NC(=O)COC(=O)CCC(=O)N1CCOCC1 | 1.14% (inactive)
9 | CCOc1ccc(CCNC(=O)Nc2ccccc2)cc1OCC | 1.61% (inactive)
10 | Cn1cccc1/C=N/NC(=O)CNc1cccc2ccccc12 | -1.22% (inactive)
11 | O=C(N/N=C/c1c[nH]c2ccccc12)c1ccccc1O | 1.26% (inactive)
12 | COC(=O)N1C(/C=C/C=C/c2ccc(OC)cc2)=Cc2ccccc2C1CC(C)=O (stereo unspecified) | -0.194% (inactive)
13 | COC(=O)CCCC1=CC2=CC(=O)C(C)(OC(=O)c3cccs3)C(=O)C2=CN1CC(C)C (stereo unspecified) | -16.4% (inactive) and -34.8% (active)
14 | COc1cc(-c2c(-c3ccc4c(c3)OCO4)noc2C)ccc1F | 4.94% (inactive)
15 | CCCCC1=CC2=CC(=O)C(C)(OC(=O)CC)C(=O)C2=CN1CCCOC(C)C (stereo unspecified) | -25% (inactive) and -18.1% (inactive)
16 | CC(=O)n1c(C=Nc2ccccc2)c(O)c2ccccc21 | 0.601% (inactive)
17 | CCOC(=O)C1CCCN(S(=O)(=O)c2ccc(-n3cnnn3)c(C)c2)C1 (stereo unspecified) | 2.06% (inactive)
18 | CC(C)Oc1c(Br)cc(Br)cc1/C=N/NC(N)=S | -0.43% (inactive)
19 | CCOC(=O)c1ccccc1CN1C(=O)c2ccccc2S1(=O)=O | -1.95% (inactive)
20 | O=c1o[nH]c(-c2ccccc2)c1N=Nc1c(F)cccc1Cl | 5.04% (inactive)
21 | CNS(=O)(=O)c1ccc(NC(=O)Nc2ccc3c(c2)OCO3)cc1 | -1.22% (inactive)
22 | Cc1ccc(C(=O)NCCN2CCOCC2)cc1C | 3.18% (inactive)
23 | CC(C)(C)c1ccc(NC(=O)NCc2ccco2)cc1 | -0.174% (inactive)

Row | SMILES | activity change, negative = inhibition
24 | Cc1ccc(OCC(=O)NC(C)c2ccccc2)c([N+](=O)[O-])n1 (stereo unspecified) | 0.28% (inactive)
25 | COc1cccc(C(=O)Nc2nnc(S(=O)(=O)N3CCCCC3)s2)c1 | -31.6% (active)
26 | CC1(C)Cc2ccccc2-c2[nH]c(=S)[nH]c(=O)c21 | 2.14% (inactive)
27 | CC1(OC(=O)C2CCCC2)C(=O)C=C2C=C(c3ccc(C#N)cc3)OC=C2C1=O (stereo unspecified) | -0.443% (inactive)
28 | CCOC(=O)C1(CCOc2ccccc2)CCN(Cc2cc(OC)c(O)cc2Cl)CC1 | -3.97% (inactive)
29 | Cc1cc2c(c(=O)n1Cc1ccccc1)C1O[C@](CCCCN3C(=O)c4ccccc4C3=O)(Cc3ccccc31)O2 | -1.41% (inactive)
30 | Cc1ccc(C(=O)N(CC(=O)NC2CCCC2)c2ccc(F)cc2)s1 | -3.12% (inactive)
31 | COC(=O)c1ccc(NC(=O)CSc2nnc(CNc3ccc(OC)cc3)n2C)cc1 | -19.7% (inactive)
32 | COCCn1nnnc1C(c1cc2ccc(OC)cc2[nH]c1=O)N1CCc2ccccc2C1 (stereo unspecified) | -47.7% (active)
33 | C=C1C([C@@]2(C)C(OC(C)=O)CC(=O)O[C@@](C)(COC(C)=O)C2CC(=O)OC)C(OC=O)C(OC(=O)C(O)C(C)CC)[C@]2(C)C(c3ccoc3)CC(=O)C12O (stereo partly specified) | -3.85% (inactive)
34 | COc1cc(Cl)c(C)cc1NC(=O)CN1CCCCCC1 | 0.688% (inactive)
35 | CCCN1[C@H](C(=O)OC)C[C@@]2(O)[C@@H](O)[C@@H](O)[C@@H](O)C[C@@H]12 | -12.1% (inactive)
36 | COc1ccc(OC)c(-n2cc3c(=O)n(C)c(=O)n(C)c3c2)c1 | -33.3% (active)
37 | CC(=O)c1c(-c2ccccc2)c2ccccc2[nH]c1=O | 7.44% (inactive)
38 | CCOc1ccc(C(c2c(C)[nH][nH]c2=O)c2c(C)[nH][nH]c2=O)cc1OCC | -13.2% (inactive)
39 | CCN(CC)c1ccc(/C=N/Nc2nc(C)cc(C)n2)c(O)c1 | -8.39% (inactive)
40 | Cc1noc(C)c1C(=O)N1CCOCC1 | 0.778% (inactive)
41 | Cn1cc(-c2nc3cnc(N4CCNCC4)nc3n(CCc3ccccc3)c2=O)c2ccccc21 | -0.191% (inactive)
42 | O=C(Nc1ccc2nccnc2c1)c1ccco1 | -1.38% (inactive)
43 | CCCCn1c(SCC(=O)NCC2CCCO2)nc2ccc(N3CCOCC3)cc2c1=O (stereo unspecified) | -43.6% (active)
44 | C#CCN1C(=O)C(O)(CC(=O)c2cc(OC)ccc2OC)c2ccccc21 (stereo unspecified) | 2.24% (inactive)
45 | COC(=O)c1ccc(CNC(=O)C2CCC(=O)N(Cc3ccccn3)C2)cc1 (stereo unspecified) | 0.556% (inactive)
46 | Cc1cc(Br)ccc1NC(=S)NC1CCCC1 | 2.32% (inactive)

Row | SMILES | activity change, negative = inhibition
47 | CCn1c(CNc2ccc(OC)cc2)nnc1SCC(=O)c1ccc(OC)cc1 | -36.8% (active)
48 | COC(=O)CCCC1=CC2=CC(=O)C(C)(OC(=O)c3cccs3)C(=O)C2=CN1c1ccc(CO)cc1 (stereo unspecified) | 1.62% (inactive)
49 | COC(=O)N/N=C/c1cn(CCCOc2ccc(C)cc2)c2ccccc12 | -8.57% (inactive)
50 | CN(C)c1ccc(NC(=O)CSc2n[nH]c(-c3ccco3)n2)cc1 | 0.0598% (inactive)
51 | CCCCCCCCCc1ccc(OCCOCCOCCOCCOCCOCCOCCOCCOCCO)cc1 | 0.692% (inactive)
52 | Cc1ccc(C2C3=C(Nc4[nH]n(-c5ccccc5)c(=O)c42)c2ccccc2C3=O)cc1 (stereo unspecified) | -44% (active)
53 | O=S(=O)(Nc1cccc(Oc2ccc(Cl)cc2)n1)c1ccc(F)cc1 | 3.65% (inactive)
54 | Cc1cccc(OC(C)C(=O)N2CCc3ccccc3C2)c1 (stereo unspecified) | 3.66% (inactive)
55 | CC(C)C1=CC2=CC[C@@H]3[C@](C)(CO)CCC[C@]3(C)C2CC1 (stereo partly specified) | -1.26% (inactive)
56 | COc1cc(NC(=O)c2ccccc2)c(OC)cc1NC(=O)Cc1ccccc1 | -0.254% (inactive)
57 | COc1ccc(Cl)cc1NC(=O)COC(=O)C(CC(C)C)N1C(=O)C2CC=CCC2C1=O (stereo unspecified) | -0.682% (inactive)
58 | O=C(O)CCC(=O)NCc1ccc(C(=O)O)cc1 | 3.84% (inactive)
59 | Cc1cc(C(=O)N/N=C/c2ccccn2)c2ccccc2n1 | 0.262% (inactive)
60 | COc1cccc(OCc2cc(C(=O)N3CCN(C(=O)c4ccco4)CC3)no2)c1 | -0.102% (inactive)
61 | COC(=O)CCCC1=CC2=CC(=O)C(C)(OC(=O)c3cccs3)C(=O)C2=CN1CC1CC1 (stereo unspecified) | -36.8% (active) and -32.4% (active)
62 | COc1ccc(-c2c(-c3ccc(OC)cc3O)nc(C)nc2C(F)(F)F)cc1 | 2.62% (inactive)
63 | c1ccc2cc3c(NCCN4CCOCC4)ccnc3cc2c1 | -52.2% (active)
64 | CCn1nccc1C(=O)Nc1ccc(Cl)c(Cl)c1 | 0.939% (inactive)
65 | CC(C(=O)NCCc1ccc(S(N)(=O)=O)cc1)N1C(=O)CC(C)(C)Sc2ccccc21 (stereo unspecified) | 5.69% (inactive)
66 | Cc1ccc(CNC(=O)Cn2cnc(S(=O)(=O)N3CCCCC3)c2)o1 | 0.0578% (inactive)
67 | Oc1ccc2ccccc2c1C=Nc1ccccc1 | -34.9% (active)
68 | CCn1nccc1C(=O)Nc1ccc(S(=O)(=O)NC23CC4CC(CC(C4)C2)C3)cc1 | -40.9% (active)
69 | Cn1c(-c2ccco2)nc2cc3ccccc3cc21 | -10.1% (inactive)

Row | SMILES | activity change, negative = inhibition
70 | COc1ccc(S(=O)(=O)N2CCCC(C(=O)NCCCn3ccnc3)C2)cc1OC (stereo unspecified) | -2.16% (inactive)
71 | Cc1[nH][nH]c(=O)c1C(c1ccc2c(c1)OCO2)c1c(C)[nH][nH]c1=O | -3.39% (inactive)
72 | C[C@@H](O)[C@@H]1NC(=O)[C@H](CCCCN)NC(=O)[C@H](Cc2c[nH]c3ccccc23)NC(=O)[C@H](Cc2ccccc2)NC(=O)[C@H](Cc2ccccc2)NC(=O)[C@H](CC(N)=O)NC(=O)[C@H](CCCCN)NC(=O)[C@@H](NC(=O)[C@@H]2CCCN2)CSSC[C@@H](C(=O)N[C@@H](CCCCN)C(=O)O)NC(=O)[C@H](CO)NC(=O)[C@H](CO)NC(=O)[C@H](Cc2ccccc2)NC1=O | -0.403% (inactive)
73 | COC(=O)C1=C(C(=O)OC)[C@@H]2Nc3ccccc3[C@@]23C[C@@H](C(=O)OC)N(S(=O)(=O)c2ccc([N+](=O)[O-])cc2)C3=N1 | -1.96% (inactive)
74 | CN(CCC(=O)Nc1cc(S(=O)(=O)N(C)C)ccc1Cl)CC(=O)Nc1ccc(F)cc1 | 0.642% (inactive)
75 | NNC(=O)c1oc2nc(-c3ccccc3)cc(-c3ccco3)c2c1N | -5.04% (inactive)
76 | Cc1ccc(-c2ccnc3[nH]n(-c4ccccc4)c(=O)c23)cc1 | 2.09% (inactive)
77 | C=CC1=C2C=C(C3CC3)N(CC(C)C)C=C2C(=O)C(C)(OC(=O)c2ccco2)C1=O (stereo unspecified) | -42.6% (active)
78 | N#Cc1c(-c2ccccc2)cc(-c2ccccc2)nc1SCC(=O)O | 5.25% (inactive)
79 | Cc1cccc(/C=N/NC(=O)CNc2cccc3ccccc23)n1 | -46.7% (active)
80 | CC(C)(C)c1ccc(SCCc2ccncc2)cc1 | 1.38% (inactive)
81 | COC(=O)C/C=C/[C@@H](C)[C@H](NC(=O)OCC(Cl)(Cl)Cl)c1ccccc1 | -1.95% (inactive)
82 | Oc1cc(O)c2c(c1)OC(c1ccc(O)c(O)c1)C(O)C2 (stereo unspecified) | -34.5% (active)
83 | CC(C)(C)OC(=O)NCCCC1=CC2=CC(=O)C(C)(OC(=O)c3ccco3)C(=O)C2=CO1 (stereo unspecified) | -0.316% (inactive)
84 | CC(C)Cn1c(N)c(C(=O)NCc2cccs2)c2nc3ccccc3nc21 | -45.5% (active)
85 | CS(=O)(=O)c1sc2nc(-c3ccccc3)cc(-c3ccccc3)c2c1N | 1.12% (inactive)
86 | COCCNC(=O)CN(Cc1ccco1)C(=O)CCC(=O)Nc1nccs1 | 0.963% (inactive)
87 | COc1ccc(NC(=O)C2CCC(CNC(=O)[C@@H]3Cc4ccccc4CN3)CC2)cc1 (stereo partly specified) | 0.0857% (inactive)
88 | O=C1C2C3C=CC(C3)C2C(=O)N1c1ccc(-c2nc3ccccc3c(=O)o2)cc1 (stereo unspecified) | -9.8% (inactive)
89 | O=C(CN1CCOCC1)N/N=C/c1ccc(-c2ccc(Br)cc2)o1 | -3.01% (inactive)
90 | NS(=O)(=O)c1cccc(NC(=O)CC23CC4CC(CC(Br)(C4)C2)C3)c1 | -0.295% (inactive)
91 | Cc1cc(C)cc(C(=O)NCCN2CCOCC2)c1 | 0.78% (inactive)
